This is an account of results in the supplement of paper PMC13380429.

Assay [1] has as its system Vero E6 infected with SARS-CoV-2. Description: morphology score (similarity to uninfected cells); higher = more like uninfected cells. The note with it: 24 h.
Assay [2] shares this test system. The assay can be described thus: SARS-CoV-2 infection rate relative to infected DMSO; higher = more infection, active = 60 or less. The note with it: 24 h.

Each structure is given as a SMILES string.

As to `COc1ccccc1S(=O)(=O)Nc1ccc2c(c1)CN(C)C(=O)N2` (0.833333 µM), the morphology score in assay [1] was -0.0409. Besides, the SARS-CoV-2 infection rate in assay [2] is 108% (inactive).

Consider `O=C(Nc1nc(-c2cc(Cl)cs2)c(N2CCN(C3CCCCC3)CC2)s1)c1cnc(N2CCC(C(=O)O)CC2)c(Cl)c1` [avatrombopag] (10 µM), for which, in assay [1], the morphology score came out at 0.0997. In assay [2], the SARS-CoV-2 infection rate is 100% (inactive).

With `NC(=O)c1ncn([C@@H]2O[C@H](CO)[C@@H](O)[C@H]2O)c1O` [mizoribine] (10 µM), the morphology score in assay [1] was 0.0626. The SARS-CoV-2 infection rate in assay [2] is 112% (inactive).

With `O=C1C=CC[C@@H]2[C@H]3CCCN4CCC[C@@H](CN12)[C@@H]34` [sophocarpine] (10 µM), the morphology score in assay [1] is -0.0321. Moreover, in assay [2], the SARS-CoV-2 infection rate was 112% (inactive).

Consider `CNC1CC(c2ccc(Cl)c(Cl)c2)c2ccccc21` (stereo not given) [indatraline] (10 µM), for which, in assay [1], the morphology score was -0.112. For the same compound, the SARS-CoV-2 infection rate in assay [2] is 114% (inactive).

The compound `CN1C2CCC1CC(OC(=O)C(O)c1ccccc1)C2` (stereo not given) [Homatropine Bromide] (10 µM) registered a morphology score in assay [1] of 0.0164. Moreover, the SARS-CoV-2 infection rate in assay [2] is 108% (inactive).

In assay [1], `CC1(C)[C@H]2CC[C@]1(C)[C@@H](O)[C@H]2O` [cis-exo-camphanediol-2,3] (10 µM) yielded a morphology score of 0.0601. Also, the SARS-CoV-2 infection rate in assay [2] is 106% (inactive).

As to `C/N=C(/NC#N)NCCSCc1csc(NC(=N)N)n1` [tiotidine] (10 µM), the morphology score in assay [1] is 0.11. Further, in assay [2], the SARS-CoV-2 infection rate is 98% (inactive).

Consider `C[N+](C)(C)CC(=O)O` [betaine] (10 µM), for which, in assay [1], the morphology score amounted to 0.11. In addition, the SARS-CoV-2 infection rate in assay [2] is 102% (inactive).

`O=S(=O)(O)c1cc(O)ccc1O` [etamsylate] (10 µM): the morphology score in assay [1] was found to be 0.0853. Besides, the SARS-CoV-2 infection rate in assay [2] was 94.5% (inactive).

With `Fc1ccc(C(c2ccc(F)cc2)N2CCN(C/C=C/c3ccccc3)CC2)cc1` [flunarizine] (10 µM), the morphology score in assay [1] turned out to be 0.364. Besides, the SARS-CoV-2 infection rate in assay [2] is 69.5% (inactive).

In turn, `COc1ccc(/C=C\c2cc(OC)c(OC)c(OC)c2)cc1OP(=O)(O)O` [fosbretabulin] (0.833333 µM) came in with a morphology score in assay [1] of 0.0485. Moreover, in assay [2], the SARS-CoV-2 infection rate was 112% (inactive).

As for `CCCCCCCCCC(=O)OC1(c2ccc(Cl)cc2)CCN(CCCC(=O)c2ccc(F)cc2)CC1` [haloperidol-decanoate] (10 µM), the morphology score in assay [1] stood at 0.166. Besides, in assay [2], the SARS-CoV-2 infection rate is 96% (inactive).

`Cc1ccc2nc(NCCN)c3ncc(C)n3c2c1` (0.833333 µM) yielded a morphology score in assay [1] of -0.353. The SARS-CoV-2 infection rate in assay [2] is 116% (inactive).

Turning to `N=C(N)NC(=O)Cc1c(Cl)cccc1Cl` [guanfacine] (10 µM), the morphology score in assay [1] was 0.255. Further, the SARS-CoV-2 infection rate in assay [2] was 86% (inactive).

As to `CN1C(=O)c2c(nn(Cc3ccc(-c4cccc(F)n4)cc3)c2Nc2ccccc2)N2C1=N[C@@H]1CCC[C@@H]12` (10 µM), in assay [1], the morphology score turned out to be 0.38. The SARS-CoV-2 infection rate in assay [2] was 105% (inactive).

`COC(=O)CCc1ccc(OCC(O)CNC(C)C)cc1` (stereo not given) [esmolol] (10 µM) registered a morphology score in assay [1] of -0.00906. Further, the SARS-CoV-2 infection rate in assay [2] was 116% (inactive).

`C[C@]12CC[C@H]3[C@@H](CC[C@]4(O)C[C@@H](O)CC[C@]34C=O)[C@@]1(O)CC[C@@H]2C1=CC(=O)OC1` [K-strophanthidin] (0.833333 µM) came in with a morphology score in assay [1] of 0.0264. Also, the SARS-CoV-2 infection rate in assay [2] is 92% (inactive).

With `Cc1cc(N2CCOCC2)cc2[nH]c(-c3c(NC[C@@H](O)c4cccc(Cl)c4)cc[nH]c3=O)nc12` (0.833333 µM), in assay [1], the morphology score is 0.0224. In addition, the SARS-CoV-2 infection rate in assay [2] was 110% (inactive).

In turn, `CC(OC(=O)OC1CCCCC1)OC(=O)C1=C(CSc2nnnn2CCN(C)C)CS[C@@H]2[C@H](NC(=O)Cc3csc(N)n3)C(=O)N12` (stereo not given in full) [cefotiam-cilexetil] (10 µM) came in with a morphology score in assay [1] of -0.0288. For the same compound, the SARS-CoV-2 infection rate in assay [2] was 109% (inactive).

In assay [1], `O=C(O)CCNc1cc(N2CCc3ccccc3CC2)nc(-c2ccccn2)n1` (10 µM) returned a morphology score of 0.19. Also, the SARS-CoV-2 infection rate in assay [2] was 101% (inactive).

As to `Cc1cc(NC(=O)C(c2ccccc2)N2CCCc3ccccc32)no1` (stereo not given) (10 µM), in assay [1], the morphology score worked out at 0.018. Also, in assay [2], the SARS-CoV-2 infection rate is 92% (inactive).

`CS(=O)(=O)Nc1ccc([N+](=O)[O-])cc1Oc1ccccc1` [nimesulide] (10 µM): the morphology score in assay [1] was 0.0266. In addition, in assay [2], the SARS-CoV-2 infection rate was 105% (inactive).

Compound `CC(=O)SC[C@@H](Cc1ccccc1)C(=O)NCC(=O)OCc1ccccc1` (racemic) [racecadotril] (10 µM) yielded a morphology score in assay [1] of 0.0461. Moreover, the SARS-CoV-2 infection rate in assay [2] was 110% (inactive).

With `C[C@@H]1CN(Cc2ccc(F)cc2)[C@@H](C)CN1C(=O)c1cc2c(C(=O)C(=O)N(C)C)cn(C)c2cc1Cl` [talmapimod] (10 µM), in assay [1], the morphology score stood at 0.103. Also, the SARS-CoV-2 infection rate in assay [2] is 88.5% (inactive).

In turn, `COc1ccc(/C=C/C(=O)O)cc1` [trans-4-methoxycinnamic-acid] (10 µM) showed a morphology score in assay [1] of 0.07. Also, the SARS-CoV-2 infection rate in assay [2] is 106% (inactive).

Regarding `Nc1nc2c(ccc3ccccc32)s1` (10 µM), the morphology score in assay [1] was -0.0747. Moreover, the SARS-CoV-2 infection rate in assay [2] is 102% (inactive).

`Nc1nc(OCC2CCCCC2)c2nc[nH]c2n1` (10 µM): in assay [1], the morphology score amounted to 0.0911. Besides, the SARS-CoV-2 infection rate in assay [2] is 90.5% (inactive).

In assay [1], `CC(COc1ccccc1)NC(C)C(O)c1ccc(O)cc1` (stereo not given) [isoxsuprine] (10 µM) gave a morphology score of 0.0115. Moreover, in assay [2], the SARS-CoV-2 infection rate is 109% (inactive).

In turn, `COc1ccc(S(=O)(=O)N2CCC[C@H]2C(=O)Nc2cc(C)cc(C)c2)cc1` (10 µM) gave a morphology score in assay [1] of -0.0886. Besides, the SARS-CoV-2 infection rate in assay [2] is 113% (inactive).
